Test results as given in PubChem BioAssay AID1159580 (chemical genetic matrix, 2015).
Values joined by “and” are separate entries in the source; they are usually repeats but may differ in a detail not shown here. Equal values may be shown once. Out of some 5,500 compounds screened, about 2,000 (36%) were called active. Roughly 18% stayed inconclusive and do not appear here. Cut-off read from the data, not from the text of the source: active = normalized growth mostly below about 0.91 (no sharp cut-off); inconclusive = no clear call, values can overlap the other calls; inactive = mostly above about 0.92. The list shows a part of the results.

Experiment: chemical genetic growth profiling, strain panel (AID 1159580);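 note: tested at 20 µM; growth read once vehicle control cultures reached saturation at 30 °C; 1 = growth at the plate median or of vehicle wells; lower values mean less growth of the strain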
Conditions: S. cerevisiae deletion strains, growth OD

Measured: normalized growth

CN[C@H](CC(=O)O)C(=O)O
inactive: locus YAL013W, strain DEP1, active compounds read low 0.983 | locus YAL021C, strain ccr4, active compounds read low 0.988 | locus YAL026C, strain drs2, active compounds read low 1.02 | locus YAL030W, strain snc1, active compounds read low 1.01 | locus YBL061C, strain skt5, active compounds read low 1.02 | locus YBR009C, strain hhf1, active compounds read low 1.01 | locus YBR021W, strain FUR4, active compounds read low 1.02 | locus YBR023C, strain chs3, active compounds read low 1.03 | locus YBR171W, strain sec66, active compounds read low 1.01 | locus YBR229C, strain ROT2, active compounds read low 0.998 | locus YBR231C, strain swc5, active compounds read low 1.02 | locus YBR279W, strain paf1, active compounds read low 1.01 | locus YCL011C, strain gbp2, active compounds read low 1.03 | locus YCL016C, strain dcc1, active compounds read low 1.02 | locus YCL029C, strain bik1, active compounds read low 0.985 | locus YCL061C, strain MRC1, active compounds read low 1 | locus YCL069W, strain vba3, active compounds read low 1.01 | locus YCR088W, strain abp1, active compounds read low 1.02 | locus YDL005C, strain med2, active compounds read low 1.03 | locus YDL035C, strain GPR1, active compounds read low 0.989 | locus YDL040C, strain nat1, active compounds read low 1.02 | locus YDL074C, strain BRE1, active compounds read low 1.04 | locus YDL101C, strain DUN1, active compounds read low 0.995 | locus YDL134C, strain PPH21, active compounds read low 0.987 | locus YDL185W, strain tfp1, active compounds read low 0.968 | locus YDL192W, strain arf1, active compounds read low 0.967 | locus YDR001C, strain nth1, active compounds read low 1.03 | locus YDR069C, strain doa4, active compounds read low 1.02 | locus YDR101C, strain arx1, active compounds read low 1.03 | locus YDR137W, strain rgp1, active compounds read low 0.967 | locus YDR159W, strain sac3, active compounds read low 1.03 | locus YDR162C, strain NBP2, active compounds read low 0.964 | locus YDR195W, strain ref2 1.05 | locus YDR297W, strain sur2, active compounds read low 1.02 | locus YDR318W, strain mcm21, active compounds read low 0.98 | locus YDR334W, strain swr1, active compounds read low 1.01 | locus YDR335W, strain msn5, active compounds read low 1.01 | locus YDR388W, active compounds read low 0.972 | locus YDR392W, strain spt3, active compounds read low 0.969 | locus YDR502C, strain sam2, active compounds read low 0.989 | locus YEL003W, strain gim4, active compounds read low 1.01 | locus YEL037C, strain rad23, active compounds read low 1.02 | locus YEL061C, strain CIN8 (second series), active compounds read low 1.03 | locus YEL061C, strain CIN8, active compounds read low 0.994 | locus YER015W, strain faa2, active compounds read low 1.02 | locus YER016W, strain bim1, active compounds read low 1.02 | locus YER110C, active compounds read low 0.945 | locus YER111C, strain swi4, active compounds read low 1.02 | locus YER155C, strain BEM2 (second series), active compounds read low 1.06 | locus YER155C, strain BEM2, active compounds read low 1 | locus YER167W, strain BCK2, active compounds read low 0.998 | locus YFR010W, strain ubp6, active compounds read low 1.03 | locus YGL078C, strain dbp3, active compounds read low 0.975 | locus YGL086W, strain mad1, active compounds read low 1.02 | locus YGL167C, strain pmr1, active compounds read low 1.01 | locus YGL173C, strain kem1, active compounds read low 1.01 | locus YGL227W, strain vid30, active compounds read low 1.03 | locus YGL240W, strain doc1, active compounds read low 1.04 | locus YGL248W, strain PDE1, active compounds read low 0.996 | locus YGL253W, strain hxk2, active compounds read low 1.02 | locus YGR135W, strain pre9, active compounds read low 0.923 | locus YGR252W, strain gcn5, active compounds read low 0.979 | locus YHR013C, strain ard1, active compounds read low 1.04 | locus YHR027C, strain rpn1, active compounds read low 1.02 | locus YHR030C, strain SLT2, active compounds read low 0.991 and 1.03 | locus YHR079C, strain IRE1 (second series), active compounds read low 0.992 | locus YHR079C, strain IRE1, active compounds read low 1.04 | locus YHR094C, strain hxt1, active compounds read low 0.981 | locus YHR129C, strain ARP1, active compounds read low 0.995 | locus YHR142W, strain chs7, active compounds read low 1.03 | locus YHR200W, strain rpn10, active compounds read low 0.98 | locus YIL066C, strain RNR3, active compounds read low 1 | locus YIL073C, strain SPO22, active compounds read low 0.913 | locus YIL125W, strain kgd1, active compounds read low 1 | locus YIR030C, strain dcg1, active compounds read low 0.983 | locus YJL092W, strain hpr5, active compounds read low 1.01 | locus YJL095W, strain BCK1 (second series), active compounds read low 1.02 | locus YJL095W, strain BCK1, active compounds read low 1.01 and 1.06 | locus YJL115W, strain asf1, active compounds read low 1.03 | locus YJL129C, strain trk1, active compounds read low 1.09 | locus YJL134W, strain LCB3, active compounds read low 0.993 | locus YJL154C, strain vps35, active compounds read low 1.02 | locus YJL164C, strain tpk1, active compounds read low 0.998 | locus YJL166W, strain qcr8, active compounds read low 1.03 | locus YJL168C, strain set2, active compounds read low 0.98 | locus YJL187C, strain SWE1 (second series), active compounds read low 1 | locus YJL187C, strain SWE1, active compounds read low 1.01 | locus YJR043C, strain POL32, active compounds read low 1
